# Reference: the supplement of paper PMC6555819
# Experiments:
# Assay in all cases: PBM binding z-score (relative to random genomic background probes); higher = stronger binding; sequences stand for … in GC…GCGATTGACAGCGTAGAATGAAGG
# [1] = test system: FXR:RXRa (NR concentration 270 nM, RXRa partner concentration 90 nM)
# In short: (§1)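 Binding buffer was PBS pH 7.4 with 2% milk, 0.02% Triton X-100, 1 mM DTT, 0.2 mg/mL BSA and 0.4 mg/ml salmon testes DNA. In it, ligand-free nuclear receptor dimers were incubated 1 h on custom Agilent 4×180K protein-binding microarrays carrying double-stranded probes. Antibodies against each partner (one per run) detected binding, and z-scores were calculated against random background probes after regression normalization of scanned fluorescence.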
# [2] = test system: LXRa:RXRa (NR concentration 270 nM, RXRa partner concentration 90 nM)
# In short: as §1
# [3] = test system: LXRa homodimer (NR concentration 270 nM)
# In short: as §1
# [4] = test system: LXRb:RXRa (NR concentration 270 nM, RXRa partner concentration 90 nM)
# In short: as §1
# [5] = test system: LXRb homodimer (NR concentration 270 nM)
# In short: as §1
# [6] = test system: PPARa:RXRa (NR concentration 270 nM, RXRa partner concentration 90 nM)
# In short: as §1
# [7] = test system: PPARg:RXRa (NR concentration 180 nM, RXRa partner concentration 90 nM)
# In short: as §1
# [8] = test system: PPARg:RXRa 270nM:90nM, anti-RXR (NR concentration 270 nM, RXRa partner concentration 90 nM)
# In short: as §1
# [9] = test system: PPARg:RXRa 30nM:10nM, anti-RXR (NR concentration 30 nM, RXRa partner concentration 10 nM)
# In short: as §1
# [10] = test system: PPARg:RXRa 90nM:30nM, anti-RXR (NR concentration 90 nM, RXRa partner concentration 30 nM)
# In short: as §1
# [11] = test system: PPARg:RXRa DBDmut IVT, anti-RXR (DBD mutation: RXRa K156A/R161A, NR concentration 270 nM, RXRa partner concentration 90 nM)
# In short: as §1
# [12] = test system: PPARg:RXRa IVT, anti-PPARg (NR concentration 270 nM, RXRa partner concentration 90 nM)
# In short: as §1
# [13] = test system: PPARg DBDmut:RXRa IVT, anti-PPARg (DBD mutation: PPARg1 K132A/R137A, NR concentration 270 nM, RXRa partner concentration 90 nM)
# In short: as §1
# [14] = test system: PPARg DBDmut IVT, anti-PPARg (DBD mutation: PPARg1 K132A/R137A, NR concentration 270 nM)
# In short: as §1
# [15] = test system: PPARg homodimer (NR concentration 180 nM)
# In short: as §1
# [16] = test system: PXR:RXRa (NR concentration 270 nM, RXRa partner concentration 90 nM)
# In short: as §1
# [17] = test system: PXR homodimer (NR concentration 270 nM)
# In short: as §1
# [18] = test system: RARa:RXR (NR concentration 270 nM, RXRa partner concentration 90 nM)
# In short: as §1
# [19] = test system: RARa homodimer (NR concentration 270 nM)
# In short: as §1
# [20] = test system: RARb:RXRa (NR concentration 270 nM, RXRa partner concentration 90 nM)
# In short: as §1
Sequence,PBM binding z-score [1],PBM binding z-score [2],PBM binding z-score [3],PBM binding z-score [4],PBM binding z-score [5],PBM binding z-score [6],PBM binding z-score [7],PBM binding z-score [8],PBM binding z-score [9],PBM binding z-score [10],PBM binding z-score [11],PBM binding z-score [12],PBM binding z-score [13],PBM binding z-score [14],PBM binding z-score [15],PBM binding z-score [16],PBM binding z-score [17],PBM binding z-score [18],PBM binding z-score [19],PBM binding z-score [20]
AGAACGATGGCACGCTGAGTTGATAGCAGAGTAG,-0.77,-0.938,-0.952,-0.881,-1.06,-0.687,0.523,-0.439,-0.196,-0.443,-0.571,-0.274,0.264,-0.833,0.102,-0.552,-0.384,-0.792,-0.387,-0.628
CCAGACAGGTGACAGGTAACTCAGTCTGGTACGC,-0.312,-0.0899,-0.169,-0.0936,-0.582,0.79,1.37,1.4,0.0561,0.74,1.77,1.46,-0.216,-0.746,0.536,-0.209,0.203,0.0624,0.656,0.724
TCTAGTTGGTCACGGAGGTCAGACACGACGGGTA,2.17,2.33,1.51,2.23,0.127,2.88,2.45,2.97,3.26,3.11,2.48,3.14,0.816,0.0631,2.07,2.96,0.703,2.79,0.955,3.26
ATATGTAGGTTATAGGGTCATTCAGTTTGCGCAT,4.47,4.26,2.22,3.98,1.38,5.36,7.99,7.04,5.54,7.25,7.51,7.16,2.03,1.57,3.17,4.88,8.92,5.18,1.96,3.19
GCTGCTAGGTCAACAGATGGTCAGCTAAAGCTCG,3.13,2.22,-0.297,1.37,-0.198,2.99,2.43,2.5,0.277,1.86,4.44,3.68,-0.0685,-0.727,1.6,1.22,-0.762,2.23,-0.595,3.97
CTCGAAAGGTCGGTTGAGGTGAGAATACGGATAA,3.46,1.74,-0.255,1.42,0.119,2.77,0.632,1.34,0.543,0.887,-0.0519,0.993,0.334,0.0546,0.742,3.13,0.108,2.11,0.173,2.98
CCTAGCAGGCCAATCTGGGTCATTCAAGGCTTGA,1.16,1.52,-0.318,0.813,-1.03,2.54,1.18,1.73,-0.272,0.958,3.81,4.05,-1.11,-0.944,0.0423,1.63,-0.53,1.04,-0.337,1.17
ATATGTAGGTTACATCCGGGTCATTCAGGCTATG,2.66,4.27,1.82,3.02,0.76,4.32,5.92,5.17,2.54,4.54,7.56,7.11,2.58,1.6,2.15,3.62,2.13,3.64,0.928,2.23
TCTTGTAGATCAACAGGAGGTTCAGAAAGATCGA,0.027,-0.0973,-0.476,-0.000896,-0.414,0.453,-0.062,1.25,2.65,2.18,1.5,0.779,0.136,0.251,-0.725,0.256,-0.264,0.00715,-0.572,0.0281
ATCGCTAGGTAAAAGTTCAGTGAATCCCGAGGAT,0.352,1.06,0.677,0.618,-0.3,2.84,4.94,5.9,5.05,6.23,-0.272,1.63,0.14,-0.441,0.521,1.64,1.06,1.49,-0.726,2.04
TCCAGTAGGTTAGGGGCATTCAGAATGGCGTCGA,0.986,0.635,-0.245,1.19,-0.0601,1.72,1.87,3.55,2.86,3.05,3.35,2.67,-0.472,0.307,1.01,0.69,0.251,0.878,-0.317,1.22
CCTAGTTGGTCAGGAGGTCACACGCCGGATATGA,3.62,3.32,1.92,3.15,0.554,4.05,3.59,3.92,1.69,2.84,1.84,3.74,0.471,-0.188,3.2,4.12,1.31,4.32,1.9,3.71
CGTCCAGGGTCAGAGAGGTCAGTGAATGCCGAGT,5.65,4.8,1.62,4.15,-0.103,4.87,3.32,4.21,1.19,2.81,1.59,2.32,-0.324,-0.926,3.95,6.01,9.1,5.52,1.6,4.77
TCTGCTAGGTCAGTTGGTCAGCCAACGAGCTGCC,0.772,0.762,-0.677,0.196,-0.0137,1.52,0.643,1.9,1.52,1.51,2.34,2.92,2.07,0.334,0.252,0.152,-0.764,0.399,-1.63,3.3
ATATGTAGGTTATCGGGTTATTCAGTTTGCGCAT,1.49,1.81,1.11,2.23,1.29,3.81,6.03,4.99,2.41,4.37,7.05,7.32,2.24,2.13,2.36,1.88,1.38,1.79,2.46,1.11
